From PubChem
Shown are actives, neighbours in structure and some others; about 7.2% of the full set was active somewhere.
ERK AVP block: qHTS Assay for Inhibitors of the ERK Signaling Pathway using a Homogeneous Screening Assay; Potency, µM (doses to about 57.5 µM), for inactives: top-dose activity, negative = inhibition, usual class: inhibitors; HEK293-V1b, vasopressin-stimulated pERK AlphaScreen; hit rate 0.99% among 72,000; further: on the % scale 0 is the no-effect control and ±100 the full control effect; nearly all actives have a fitted effect of over 55% in size
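HEK293 cells stably expressing V1b receptor, seeded overnight in 1% FBS, were treated with compounds for 30 min at 37C, then stimulated 5 min with 25 nM vasopressin; phospho-ERK read by AlphaScreen SureFire after lysis.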
Tau filament bind: qHTS Assay for Tau Filament Binding. Microtubule-associated protein tau (Homo sapiens), P10636. recombinant tau filaments, thioflavin S fluorescence, 15 h; filaments grown with octadecylsulfate alongside compound. Potency, µM (top dose mostly 57.1 µM), for the others: top-dose activity change, negative = inhibition. hit rate 2% among 71,000. AID 596, 2007;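 further: on the % scale 0 is the no-effect control and ±100 the full control effect; actives lower thioflavin S fluorescence by blocking filaments or displacing dye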
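His-tagged recombinant human tau (exons 2, 3, 10; 1 uM final) fibrillized with 30 uM sodium octadecylsulfate, 15 h at 37 C, in pH 7.4 HEPES buffer with 10 uM thioflavine S and 5 mM DTT. Reduced ThS fluorescence (450/510 nm) marks activity.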
FLuc inh: qHTS Assay for Inhibitors of Firefly Luciferase; Luciferin 4-monooxygenase (Photinus pyralis), P08659; purified firefly luciferase, luminescence, 8 min; Potency, µM (top dose mostly 57.1 µM), for the others: top-dose activity change, negative = inhibition, most hits filed as inhibitors; hit rate 2.2% among 72,000; AID 411, 2009; further: on the % scale 0 is the no-effect control and ±100 the full control effect; nearly all actives have a fitted effect of over 40% in size
Target sequence (P08659 whole entry, looked up): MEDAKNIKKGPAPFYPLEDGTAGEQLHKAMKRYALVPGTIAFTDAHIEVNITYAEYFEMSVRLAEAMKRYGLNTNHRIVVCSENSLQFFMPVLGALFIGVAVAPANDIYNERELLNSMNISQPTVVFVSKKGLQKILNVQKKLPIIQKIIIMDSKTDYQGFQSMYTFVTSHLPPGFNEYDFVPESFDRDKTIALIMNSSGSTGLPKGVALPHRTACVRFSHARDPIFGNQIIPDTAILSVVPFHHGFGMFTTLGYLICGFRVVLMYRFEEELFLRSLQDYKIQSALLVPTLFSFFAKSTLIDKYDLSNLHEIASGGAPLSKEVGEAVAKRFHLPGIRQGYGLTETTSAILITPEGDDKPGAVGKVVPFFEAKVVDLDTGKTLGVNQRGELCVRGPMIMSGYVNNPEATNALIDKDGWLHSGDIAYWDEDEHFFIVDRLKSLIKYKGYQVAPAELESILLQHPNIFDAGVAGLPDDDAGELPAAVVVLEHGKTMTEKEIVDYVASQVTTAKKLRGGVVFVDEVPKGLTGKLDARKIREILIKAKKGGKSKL
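Compounds were tested as concentration series (qHTS) against purified P. pyralis luciferase with luciferin and 10 uM ATP in 50 mM imidazole pH 7.2, 50 mM KCl, 7 mM MgCl2, 0.01% Tween 20, 0.05% BSA. Luminescence was read after 8 min at ambient temperature.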
TSHR ag: qHTS Assay for Agonists of the Thyroid Stimulating Hormone Receptor | Thyrotropin receptor (Homo sapiens), P16473 | HEK293-CNG-TSHR cells (CNG channel as cAMP sensor), membrane potential dye, cAMP | Potency, µM (titrated, usually from 57.1 µM), for inactives: at the highest dose activation, hits mostly activators | hit rate 0.48% among 73,000 | AID 926, 2007; active means well fitted activation curve with a large enough effect in the main read-out, with a control signal flat, not every such curve was filed as active; inconclusive means small, poorly fitted or top-dose-only effect, or a change in a side signal; inactive means no such curve, though single readings can be large or run the other way; % of control where 0% means no effect;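 further: the control signal comes from parental cells without the receptor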
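cAMP rise detected as CNG-channel membrane depolarization by fluorescent dye (emission 590 nm), 30 min after compound, following 60 min dye loading containing 100 uM RO 20-1724 at room temperature. Cells: TSHR/CNG HEK 293, with parental CNG HEK 293 as control.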
PK Bst: Pyruvate Kinase; hit rate 1.2% among 51,000; purified pyruvate kinase, luminescence ATP production; ribose 5-phosphate activator present at AC10; Potency, µM; in the data active means potency below about 11 µM; inconclusive means mostly about 12 µM to 25 µM;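 the screen sought inhibitors and activators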;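 further: scaled between full activation by ribose 5 phosphate and full inhibition by luteolin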
HEK293 cAMP ctrl: qHTS Assay for Agonists of the Thyroid Stimulating Hormone Receptor: Activators of Intracellular cAMP Concentrations in Parental HEK 293 | parental HEK293 CNG cAMP sensor, membrane potential fluorescence | Potency, µM (series often up to 57.1 µM), without a hit: top-dose activation, hits mostly activators | hit rate 2.5% among 73,000; further: % of control where 0% means no effect; nearly all actives have a fitted effect of over 55% in size
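Parental HEK 293 cells stably expressing a cAMP-gated CNG channel were loaded with membrane potential dye containing 100 uM RO 20-1724 for 60 min. Compound added for 30 min; depolarization read as fluorescence intensity at 590 nm.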
Starred values were filed as active, the others as inactive; i = inactive; ? = inconclusive; nt = no result given; ! = not confirmed by another sample; [ ] = another dose, or the depositor's remark. Unless noted, the call rests on the fitted dose curve; in most records, active means well fitted curve in the direction sought with a large enough effect; inconclusive means small, poorly fitted or top-dose-only effect, or another doubt; inactive means no such curve, though single readings can be large; an effect the other way counts as inactive or inconclusive. Potency means the concentration at half of the fitted maximal effect.

SMILES	ERK AVP block	Tau filament bind	FLuc inh	TSHR ag	PK Bst	HEK293 cAMP ctrl
NCCc1ccc(S(=O)(=O)O)cc1[N+](=O)[O-]	-6%[11.5 µM]	0%[11.4 µM]	3%[11.4 µM]	0%[11.4 µM]	nt	-6%[11.4 µM]
O=c1[nH]c2ccccc2n1CCCN1CCC(n2c(=O)[nH]c3cc(Cl)ccc32)CC1	?	21%[11.4 µM]	1%[25.5 µM]	?	>26	16µM*!
Cc1cccc(-c2nc3ccccc3c(=O)n2-n2cccc2)c1	?	11%[11.4 µM]	1%	?	nt	4µM*
O=C1c2ccccc2C(=O)c2ccccc21	0%	nt	nt	nt	nt	nt
CCOc1ccc(-c2cc(C(=O)N3CCC4(CC3)OCCO4)c3ccccc3n2)cc1	-9%	4%	0.63µM*	0%[11.4 µM]	0.71*	15%
O=C(Oc1ccccc1)N1CCC2(CCCN(Cc3ccccc3)C2)CC1	10%	7%	1%[11.4 µM]	?	nt	?
CCCN1CCO[C@@H]2c3cc(O)ccc3OC[C@@H]21	10%	40µM*	?	0%	nt	1%
CN1C(=O)N(C)C(=O)C2(Cc3c(nc4ccccn4c3=O)N3CCC(Cc4ccccc4)CC32)C1=O (centres undefined)	13%	33%	1%	nt	>57	13%
COC(=O)/C=C\C(=O)N[C@@H]1CC[C@@]2(O)[C@H]3Cc4ccc(O)c5c4[C@@]2(CCN3CC2CC2)[C@@H]1O5	-15%	32µM*	0%	-1%	nt	-1%
NC(=O)CN1C[C@@H](O)CC1=O	4%	-7%	1%	4%	nt	28%
N#CSCSC#N	16µM*	2%	nt	?	nt	-14%
O=C1CC[C@@]2(O)[C@H]3Cc4ccc(O)c5c4[C@@]2(CCN3CC2CC2)[C@@H]1O5	-14%	?	1%	18%	nt	9%
Cc1ccc2c(c1N)C(=O)c1ccccc1C2=O	?	4µM*	nt	?	nt	-51%
CC(C)=CCCC1(C)C=Cc2c(O)c3c(c(CC=C(C)C)c2O1)OC12C(=CC4CC1C(C)(C)OC2(C/C=C(/C)C(=O)O)C4O)C3=O (centres undefined)	5µM*	nt	nt	nt	nt	nt
CC1=C(O)C(=O)C=C2C1=CC=C1[C@]2(C)CC[C@@]2(C)C3C[C@](C)(C(=O)O)CC[C@@]3(C)CC[C@@]12C (some centres undefined)	32µM*	nt	nt	nt	nt	nt
O=C(O)c1ccccc1-c1c2cc(Br)c(=O)cc-2oc2[c]([Hg])c(O)c(Br)cc12	16µM*!	i	-13%[25.5 µM]	1%[25.6 µM]	nt	9%[25.6 µM]
O=[N+]([O-])c1ccc2c3c(cccc13)CC2	-11%	25µM*	nt	0%	nt	19%
CN(C(=O)Cc1ccccc1)[C@H](CN1CCCC1)c1ccccc1	14%	?	0%	?	nt	32µM*
Cc1cccn2c(=O)c3c(nc12)N1CCC(Cc2ccccc2)CC1C1(C3)C(=O)N(C)C(=O)N(C)C1=O (centres undefined)	36%	72%	2%	?	>57	20µM*
c1ccc(N2CCCC3(CCNCC3)C2)nc1	-20%	-1%	2%[11.4 µM]	?	nt	16µM*
c1ccc(N2CCCC3(CCNCC3)C2)cc1	-8%	?	-1%[11.4 µM]	?	nt	?
CC(C)c1ccc(C(O)(C(=O)O)c2ccc(C(C)C)cc2)cc1	2%[11.5 µM]	1%[11.4 µM]	4%[11.4 µM]	7%[11.4 µM]	nt	14%[11.4 µM]
CC(=O)[C@@H]1CC[C@H]2[C@H]3CC[C@H]4C[C@@H](O)CC[C@]4(C)[C@@H]3CC[C@]12C	-9%	9%	2%	12%	nt	8%
Cc1ccc(NC(=[OH+])c2cc3ccccc3cc2O)c(C)c1.Cc1ccc(NC(=[OH+])c2cc3ccccc3cc2O)c(C)c1.[Ni]	11%[11.5 µM]	-10%[11.4 µM]	-18%[11.4 µM]	-4%[11.4 µM]	nt	-12%[11.4 µM]
COc1ccc(CN2CCN(C(=O)Cc3ccccc3)CC2)c(OC)c1	-10%	9%[11.4 µM]	-1%	15%[11.4 µM]	nt	5%[11.4 µM]
SMILES	ERK AVP block	Tau filament bind	FLuc inh	TSHR ag	PK Bst	HEK293 cAMP ctrl
N[C@]1(C(=O)O)CC[C@@H](C(=O)O)C1	nt	0%	-8%	nt	nt	-2%
O=C(Oc1ccc2ccc(OC(=O)N3CCOCC3)cc2c1)N1CCOCC1	2%	3%	-13%	?	nt	?
O=C(Oc1ccccc1)N1CCC[C@@]2(CCN(Cc3cc(C(F)(F)F)cc(C(F)(F)F)c3)C2)C1	9%	-20%	1%[11.4 µM]	?	nt	16µM*
COC(=O)c1cn(CCOc2ccccc2)c2ccccc12	13%	-8%	-6%	?	>57	20µM*
CCN(CC)c1ncnc2c1ncn2[C@@H]1O[C@@H](COP(=O)(O)OP(=O)(O)C(Br)(Br)P(=O)(O)O)[C@H](O)[C@@H]1O	9%	-7%	3%	8%	nt	24%
CCCCCCCCCCCCCC(=O)O[C@H]1[C@@H](C)[C@@]2(O)[C@@H](C=C(CO)C[C@]3(O)C(=O)C(C)=C[C@@H]23)C2C(C)(C)[C@]21OC(C)=O (some centres undefined)	20%	-16%	-4%	?	nt	?
O=c1[nH]c(=O)n(C2CCCCCC2)c(O)c1C=NC1CCN(Cc2ccccc2)CC1	-13%	-15%	3%	19%	?	22%
